# Values joined by “and” are separate entries in the source; they are usually repeats but may differ in a detail not shown here. Identical values can stand only once. Inconclusive results are not listed. A call without a number means that no potency is given here. A structure can be active in one record and inactive in another. Active and inactive are the calls of the source. Calls follow the shape of the dose curve; as a rule, active = well fitted curve in the direction sought with a large enough effect in the repeat runs; inconclusive = weak or mixed curves; inactive = no such curve, though single readings can be large; an effect the other way counts as inactive or inconclusive.
# How the values were obtained:
# [1] = qHTS assay for identifying genotoxic compounds that show differential cytotoxicity against isogenic chicken DT40 cell lines with known DNA damage response pathways - wild type cell line (AID 743012); also: nearly all actives have a fitted effect of over 60% in size
# How it was run: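 CellTiter-Glo luminescence readout of viability in wild type DT40 cells after 40 h compound exposure at 37 C/5% CO2; 300 cells/well; reagent incubated 30 min at room temperature before reading.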
# [2] = qHTS assay for identifying genotoxic compounds that show differential cytotoxicity against isogenic chicken DT40 cell lines with known DNA damage response pathways - Rev3 mutant cell line (AID 743014); also: nearly all actives have a fitted effect of over 55% in size; also: potency is read from the fitted curve at half-maximal effect
# [3] = qHTS assay for identifying genotoxic compounds that show differential cytotoxicity against isogenic chicken DT40 cell lines with known DNA damage response pathways - Rad54/Ku70 mutant cell line (AID 743015); also: nearly all actives have a fitted effect of over 60% in size
# Source text: National Center for Advancing Translational Sciences [NCATS]
# NIH Chemical Genomics Center [NCGC]
# U.S. Environmental Protection Agency [EPA]
# National Institutes of Environmental Health Sciences [NIEHS]
# National Toxicology Program [NTP]
# U.S. Food and Drug Administration [FDA]
# DNA repair pathways play a critical role in cellular homeostasis by repairing DNA damage induced by endogenous processes and xenobiotics. Isogenic chicken DT40 cell lines deficient in different DNA repair pathways can be used to identify genotoxic compounds and aid in characterizing the nature of the DNA damage induced. Two DNA repair-deficient cell lines with disrupted genes, Rad54/Ku70 or Rev3, were used to screen the Tox21 10K compound library. Possible genotoxicity was based on the presence of a significant increase in cytotoxicity in one or more of the DNA repair-deficient cell lines compared to that observed in the parental DNA repair-proficient cell line. […]
# 300 DT40 mutant cells in 5 uL/well were dispensed into white, solid-bottom 1536-well plates using a Multidrop Combi (ThermoFisher Scientific, Waltham, MA) dispenser. […] After 5 uL per well of CellTiter-Glo reagent was added into each well of the assay plates, the plates were incubated for 30 min at room temperature and the luminescence intensity of the plates was measured using a ViewLux (PerkinElmer, Shelton, CT) plate reader.
compound,measurement,setting,value
CC(C)C(=O)OCC(C)(C)C(OC(=O)C(C)C)C(C)C (stereo not drawn),Potency,[1],inactive
same,Potency,[2],inactive and 19.3 µM (active)
same,Potency,[3],inactive

# From PubChem BioAssay (Tox21)
